{"source": "PubChem BioAssay AID623877", "about": "(Johns Hopkins Ion Channel Center, 2012)", "note": "The campaign covered roughly 340,000 compounds. About 1,000 (0.29%) were called active.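 Rule for the calls: active = fluorescence-ratio B-score plate-corrected deviation score at least 3 library SD below zero, with starting fluorescence score within 5 deviations; inactive = the rest.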 The entries come from a sample that favours actives as a whole."}
{"biological_target": "Anoctamin-1 (Mus musculus) (UniProt Q8BHY3)", "sequence (Q8BHY3 whole entry, looked up)": "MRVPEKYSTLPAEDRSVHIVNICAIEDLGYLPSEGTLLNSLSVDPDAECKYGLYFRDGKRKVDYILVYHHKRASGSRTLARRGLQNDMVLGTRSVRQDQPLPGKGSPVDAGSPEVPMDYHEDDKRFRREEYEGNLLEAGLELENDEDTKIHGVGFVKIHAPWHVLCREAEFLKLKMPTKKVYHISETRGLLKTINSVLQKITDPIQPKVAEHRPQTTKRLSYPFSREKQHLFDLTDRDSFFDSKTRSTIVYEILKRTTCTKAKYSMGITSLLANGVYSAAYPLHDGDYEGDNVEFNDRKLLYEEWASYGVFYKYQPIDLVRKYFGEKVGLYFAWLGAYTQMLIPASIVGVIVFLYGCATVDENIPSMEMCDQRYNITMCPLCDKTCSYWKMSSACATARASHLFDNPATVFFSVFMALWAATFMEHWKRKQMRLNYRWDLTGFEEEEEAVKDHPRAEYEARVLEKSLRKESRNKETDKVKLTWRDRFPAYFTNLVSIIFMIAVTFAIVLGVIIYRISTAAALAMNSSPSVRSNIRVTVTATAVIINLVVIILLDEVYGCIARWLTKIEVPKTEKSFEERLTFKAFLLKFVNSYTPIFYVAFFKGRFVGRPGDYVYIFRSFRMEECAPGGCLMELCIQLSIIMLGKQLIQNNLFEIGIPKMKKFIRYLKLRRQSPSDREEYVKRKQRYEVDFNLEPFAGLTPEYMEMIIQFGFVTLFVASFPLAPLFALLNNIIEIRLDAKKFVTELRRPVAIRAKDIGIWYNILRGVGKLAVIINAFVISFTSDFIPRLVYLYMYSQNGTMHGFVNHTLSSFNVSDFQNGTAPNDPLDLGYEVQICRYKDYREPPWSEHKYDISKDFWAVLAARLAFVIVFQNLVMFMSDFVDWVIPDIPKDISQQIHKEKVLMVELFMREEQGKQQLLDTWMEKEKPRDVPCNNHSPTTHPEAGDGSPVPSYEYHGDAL", "assay": "mouse ANO1 channel activation – cell-based, HTS, primary screen (AID 623877);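 for B-score: channel opened by trigger with iodide after compound preincubation; score built on the fluorescence ratio of max minus min over baseline; more negative score means more quench and so TMEM16A activation or potentiation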", "conditions": "HEK293 TMEM16A/YFP-H148Q/I152L, iodide quench fluorescence, at 10 µM; stronger effect = lower value"}
{"smiles": "CC(=O)Nc1ccc(S(=O)(=O)NC(C)C(=O)OCC(=O)NC2CCCC2)cc1", "note": "(centres undefined)", "B-score": "inactive"}
{"smiles": "COc1ccc(NC(=S)Nc2ccc(S(N)(=O)=O)cc2)c(C)c1", "B-score": "-4.58 (active)"}
{"smiles": "C=CCOc1cccc(C2C(C(=O)c3ccc(C)o3)=C(O)C(=O)N2c2nnc(C)s2)c1", "note": "(centres undefined)", "B-score": "inactive"}
{"smiles": "N#CCC(=O)N/N=C/c1ccc(SCC(=O)Nc2ccccc2)o1", "B-score": "inactive"}
{"smiles": "Cc1cc(C)n2nc(C(=O)NC(C)(C)C)nc2n1", "B-score": "-4.58 (active)"}
{"smiles": "COc1ccc(CN2C(=O)C(C)S/C2=N/N=C/c2ccco2)cc1", "note": "(centres undefined)", "B-score": "inactive"}
{"smiles": "Cc1ccc(S(=O)(=O)N2CCOCC2)cc1C(=O)Nc1ccccc1N1CCCC1", "B-score": "inactive"}
{"smiles": "C#CCOCCOCCOCCNc1nc(N2CCN(C(=O)Cn3cc(CCO)nn3)CC2)nc(N2CCN(C(=O)[C@H](CCCCN)n3cc(CCCC)nn3)CC2)n1", "B-score": "inactive"}
{"smiles": "CN(C(=O)c1cccc(NC(=O)Cc2ccc(NC(=O)C3CCCN(C(=O)C4CCCC4)C3)cc2)c1)C1CCC1", "note": "(centres undefined)", "B-score": "inactive"}
{"smiles": "CC(OC(=O)CCCc1c[nH]c2ccccc12)C(=O)Nc1ccc(S(N)(=O)=O)cc1", "note": "(centres undefined)", "B-score": "inactive"}
{"smiles": "C#CCOCCOCCOCCNc1nc(N2CCN(C(=O)Cn3cc(CCO)nn3)CC2)nc(N2CCN(C(=O)Cn3cc(CCCN=C(N)N)nn3)CC2)n1", "B-score": "inactive"}
{"smiles": "CCN(CC)CCOc1ccc2c(c1)C(=NNC(=O)c1ccccn1)c1cc(OCCN(CC)CC)ccc1-2", "B-score": "inactive"}
{"smiles": "C#CCOCCOCCOCCNc1nc(N2CCN(C(=O)C(Cc3ccc(O)cc3)n3cc(C(N)CC(C)C)nn3)CC2)nc(N2CCN(C(=O)C(Cc3ccc(O)cc3)n3cc(C(N)C(C)CC)nn3)CC2)n1", "note": "(centres undefined)", "B-score": "inactive"}
{"smiles": "Cc1c(C(=O)NNC(=O)c2ccncc2)oc2ccccc12", "B-score": "inactive"}
{"smiles": "CC[C@@H]1CCCCc2ccccc2[C@@H](C(=O)C[C@H](O)CC(C)=O)OC1=O", "B-score": "inactive"}
{"smiles": "O=C(CCc1nnc2ccc(NCCCN3CCCC3=O)nn12)NCc1ccccc1Cl", "B-score": "inactive"}
{"smiles": "O=C(CN1CCCSc2ccccc21)N1CCN(S(=O)(=O)c2ccccc2)CC1", "B-score": "inactive"}
{"smiles": "C=CCC[C@H](Cc1ccc(F)cc1)C(=O)OC[C@H](C)NC(=O)[C@H](CC=C)CC(=O)N(CCO)Cc1ccccc1", "B-score": "inactive"}
{"smiles": "COc1ccc(/C=C/CN2CCN(Cc3ccc(C)cc3)C(CCO)C2)cc1", "note": "(centres undefined)", "B-score": "inactive"}
{"smiles": "COc1cccc(NC(=O)CN(C)C(=O)c2cc(C3CC3)nn2-c2ccccc2)c1", "B-score": "inactive"}
{"smiles": "O=[N+]([O-])c1ccc(NS(=O)(=O)c2ccccc2)c(Cl)c1", "B-score": "inactive"}
{"smiles": "COc1ccc(N=C2C=CC(=O)O2)cc1", "B-score": "inactive"}
{"smiles": "CC(C[N+](C)(C)C)OC(N)=O", "note": "(centres undefined)", "B-score": "inactive"}
{"smiles": "CCCSc1ncccc1C(=O)O", "B-score": "inactive"}
{"smiles": "C=CCCN(Cc1ccccc1)S(=O)(=O)c1ccccc1Br", "B-score": "inactive"}
{"smiles": "Cc1cc(=O)[nH]c(SCC(=O)Nc2ccc(Br)cc2)n1", "B-score": "inactive"}
{"smiles": "COc1ccc(NC(=O)C2C3C=CC(C3)C2C(=O)NCc2ccccn2)c(OC)c1", "note": "(centres undefined)", "B-score": "inactive"}
{"smiles": "CC1C(=O)NC(=O)C1c1ccccc1", "note": "(centres undefined)", "B-score": "inactive"}
{"smiles": "Cc1cc(S(=O)(=O)NCC(C)C)ccc1OCC(=O)NC1CC1", "B-score": "inactive"}
{"smiles": "COc1ccccc1N1CCN(C(=O)c2ccc(Cl)c(S(=O)(=O)N3CCCC3)c2)CC1", "B-score": "inactive"}
{"smiles": "O=C(NCCCN1CCN(c2ccccc2F)CC1)C1CCC(=O)N1C1CCCCC1", "note": "(centres undefined)", "B-score": "inactive"}
{"smiles": "C=CC[C@H](CC(=O)N(CCO)Cc1ccccc1)C(=O)N[C@@H](COC(=O)[C@@H](CC=C)Cc1ccc(F)cc1)Cc1ccccc1", "B-score": "inactive"}
{"smiles": "Cc1cc(OC(=O)c2ccc(Cl)cc2)cc(=O)n1C", "B-score": "inactive"}
{"smiles": "CC(=O)Nc1ccc(C(=O)Nc2cc(S(=O)(=O)N3CCOCC3)ccc2N2CCOCC2)cc1", "B-score": "inactive"}
{"smiles": "Cc1noc(/C=C/c2ccco2)c1S(=O)(=O)N1CCC(C(=O)Nc2ccc(Cl)cn2)CC1", "B-score": "inactive"}
{"smiles": "CC(Sc1nncn1C)C(=O)Nc1cc(C(F)(F)F)ccc1N1CCOCC1", "note": "(centres undefined)", "B-score": "inactive"}
{"smiles": "COc1ccc(NC(=O)CSc2nc(NS(=O)(=O)c3ccc(C)cc3)cc(=O)[nH]2)cc1", "B-score": "inactive"}
{"smiles": "O=C(c1ccc(Cl)c(S(=O)(=O)N2CCCCCC2)c1)N1CCN(c2ccc(O)cc2)CC1", "B-score": "-41.2 (active)"}
{"smiles": "Cc1ccccc1CSc1nnc(Cn2c(=O)sc3ccccc32)n1C", "B-score": "inactive"}
{"smiles": "O=C(COC(=O)c1cc[n+]([O-])cc1)Nc1ccc(Cl)c(C(F)(F)F)c1", "B-score": "inactive"}
{"smiles": "COc1ccc(-c2cc(C(=O)N3CCN(c4ccc(F)cc4)CC3)no2)cc1", "B-score": "inactive"}
{"smiles": "C/C(=N\\NS(=O)(=O)c1cccc([N+](=O)[O-])c1)c1cc2ccccc2o1", "B-score": "inactive"}
{"smiles": "Cc1ccc(NC(=O)CSc2nc(CSc3ccc(C)cc3)cc(=O)[nH]2)cc1", "B-score": "-12.6 (active)"}
{"smiles": "CCCCCC(=O)NC(=S)NNC(=O)c1ccc([N+](=O)[O-])cc1", "B-score": "inactive"}
{"smiles": "Cc1cc(C)c2c(c1)cc(C)c1nnc(SCC(=O)Nc3cc(C)on3)n12", "B-score": "inactive"}
{"smiles": "O=C(CN1CCN(c2ccccc2O)CC1)NC(=O)NCc1ccccc1", "B-score": "inactive"}
{"smiles": "CCn1c(SCC(=O)Nc2ccc3c(c2)OCCO3)nnc1-c1ccncc1", "B-score": "inactive"}
{"smiles": "O=C(O)CC1(CC(=O)Nc2cccc(C(F)(F)F)c2)CCCC1", "B-score": "inactive"}
{"smiles": "CCn1c(COc2ccccc2)nnc1SCC(=O)Nc1ccc2c(c1)OCCO2", "B-score": "-32.9 (active)"}
{"smiles": "C=CCN(CC=C)CCOc1ccccc1[N+](=O)[O-]", "B-score": "inactive"}
{"smiles": "O=C(CN1CCN(S(=O)(=O)c2cccc(Cl)c2)CC1)N1CCCCC1", "B-score": "inactive"}
{"smiles": "O=P(c1cccs1)(c1cccs1)c1cccs1", "B-score": "inactive"}
{"smiles": "CC(C)CCN1CCN(Cc2ccc(C(F)(F)F)cc2)CC1CCO", "note": "(centres undefined)", "B-score": "inactive"}
{"smiles": "CCN(CC)S(=O)(=O)c1ccc(NC(=O)c2cccnc2Cl)c(NC(=O)c2cccnc2Cl)c1", "B-score": "-8.41 (active)"}
{"smiles": "COc1cc(NC(=S)NCc2ccc(S(N)(=O)=O)cc2)cc(OC)c1", "B-score": "inactive"}
{"smiles": "O=C(Nc1cccc(Cl)c1)C1CCCN(c2cnccn2)C1", "note": "(centres undefined)", "B-score": "inactive"}
{"smiles": "Nc1ccc2[nH]c(=S)sc2c1", "B-score": "inactive"}
{"smiles": "O=C(C1CCC1)N1CCN(S(=O)(=O)c2ccc([N+](=O)[O-])cc2)CC1", "B-score": "inactive"}
{"smiles": "O=C(NNC(=S)NC(=O)c1cn(-c2ccccc2)nc1-c1ccccc1)c1ccncc1", "B-score": "-5.25 (active)"}
{"smiles": "O=C(Nc1ccccc1-c1nnn(CC(=O)N2CCN(c3ccccc3)CC2)n1)c1cccs1", "B-score": "inactive"}
{"smiles": "O=C(NCc1ccco1)C1CCCN(S(=O)(=O)c2cnc[nH]2)C1", "note": "(centres undefined)", "B-score": "-16.8 (active)"}
{"smiles": "Cc1ccc(NS(=O)(=O)c2ccc3c(c2)oc(=O)n3C)c(C)c1", "B-score": "inactive"}
{"smiles": "CCn1c(SCC(=O)Nc2ccc3c(c2)OCCO3)nnc1C(C)C", "B-score": "inactive"}
{"smiles": "Nc1ccc2c(c1)C(=Cc1cccnc1)c1ccccc1-2", "B-score": "inactive"}
{"smiles": "CN(CCN1CCOCC1)Cc1nc(-c2ccc3c(c2)OCO3)no1", "B-score": "-6.61 (active)"}
{"smiles": "CCn1ccnc1CN(C)Cc1nc(-c2ccc3c(c2)OCO3)no1", "B-score": "inactive"}
{"smiles": "Cc1cc(=O)n2nc(N3CCCC3C(=O)NCCCN3CC(C)CC(C)C3)sc2n1", "note": "(centres undefined)", "B-score": "-18.1 (active)"}
{"smiles": "CCOC(=O)c1c(CC(C)C)csc1/N=C/C1=C(O)CCCC1=O", "B-score": "inactive"}
{"smiles": "COc1ccc(-c2onc3ccc(C(C)=O)cc23)cc1", "B-score": "-5.14 (active)"}
{"smiles": "CCOC(=O)c1sc(/N=C/C2=C(O)CC(C)(C)CC2=O)c(C(=O)OCC)c1C", "B-score": "-35.4 (active)"}
{"smiles": "CCOC(=O)c1c(/N=C/C2C(=O)CC(C)(C)CC2=O)sc(C)c1C", "B-score": "inactive"}
{"smiles": "CCOc1ccc(N(CC(=O)NC2CCCCCC2)S(=O)(=O)c2c(C)[nH]c(=O)[nH]c2=O)cc1", "B-score": "inactive"}
{"smiles": "CCc1ccc(-c2cc(C)no2)cc1S(=O)(=O)NCCc1ccc(S(N)(=O)=O)cc1", "B-score": "-4.67 (active)"}
{"smiles": "COc1ccc(-n2c(SCC(=O)NCc3cccs3)nnc2-c2ccoc2C)cc1", "B-score": "inactive"}
{"smiles": "CC(=O)Oc1ccc(OC(C)=O)c2c1C1C=CC2CC1", "B-score": "inactive"}
{"smiles": "O=C1c2cccc3cccc(c23)N1CN1CCN(c2ccccn2)CC1", "B-score": "inactive"}
{"smiles": "O=C(c1ccc(Cl)c(S(=O)(=O)N2CCCCC2)c1)N1CCCCCC1", "B-score": "inactive"}
{"smiles": "CCCS(=O)(=O)N1CCCC(C(=O)NCc2ccco2)C1", "note": "(centres undefined)", "B-score": "inactive"}
{"smiles": "CCCCC(=O)NNC(=S)NC(=O)C(c1ccccc1)c1ccccc1", "B-score": "-5.16 (active)"}
{"smiles": "Cc1cc(C)cc(NC(=O)CN2C(=O)c3ccccc3C2=O)c1", "B-score": "inactive"}
{"smiles": "Cc1ccc(S(=O)(=O)NC(C(=O)N2CCOCCOCCOCCOCC2)c2ccccc2)cc1", "note": "(centres undefined)", "B-score": "inactive"}
{"smiles": "Cc1ccc(NC(=O)Cc2nc(COC(=O)C(C)NS(=O)(=O)c3ccc(C)cc3)cs2)cc1", "note": "(centres undefined)", "B-score": "-5.62 (active)"}
{"smiles": "COc1ccc(S(=O)(=O)N2CCCCCC2)cc1C(=O)N(C)Cc1cccc(OC)c1OC", "B-score": "-5.67 (active)"}
{"smiles": "Cc1ccccc1NC(=O)c1nn(-c2ccc(F)c(F)c2)ccc1=O", "B-score": "inactive"}
{"smiles": "COc1ccc(Nc2nc(-c3cccnc3)nc3ccccc23)cn1", "B-score": "-6.47 (active)"}
{"smiles": "O=C(CC(O)(C(F)(F)F)C(F)(F)F)Nc1ccc(Cl)c(Cl)c1", "B-score": "-12.9 (active)"}
{"smiles": "O=C(Nc1cccc([N+](=O)[O-])c1)Nn1cnnc1", "B-score": "inactive"}
{"smiles": "CC(=O)OCC1(O)CC23CCC4c5ccoc5CCC4(C)C2CCC1C3", "note": "(centres undefined)", "B-score": "-17.2 (active)"}
{"smiles": "CN(CCC(=O)Nc1cc(S(=O)(=O)N(C)C)ccc1Cl)CC(=O)Nc1ccc(F)cc1", "B-score": "inactive"}
{"smiles": "CCOc1ccccc1NC(=S)NC(=O)CCc1ccccc1", "B-score": "inactive"}
{"smiles": "N#CCSc1nn(-c2ccc(F)cc2)c(=S)s1", "B-score": "inactive"}
{"smiles": "Cc1ccccc1-n1c(SCC(=O)NCc2cccs2)nnc1-c1ccncc1", "B-score": "-9.87 (active)"}
{"smiles": "Cc1ccc(S(=O)(=O)Nc2nc(C)cc(-n3nc(C)cc3C)n2)cc1", "B-score": "inactive"}
{"smiles": "COC(=O)Cc1c(-c2[nH]c3ccccc3c2CC(=O)OC)[nH]c2ccccc12", "B-score": "inactive"}
{"smiles": "CC(C)CCN1CCN(C/C=C/c2ccco2)CC1CCO", "note": "(centres undefined)", "B-score": "-7.6 (active)"}
{"smiles": "CCN(CC)S(=O)(=O)c1ccc(NC(=O)c2cnc(C)cn2)cc1", "B-score": "inactive"}
{"smiles": "Cc1ccc(CSCC(=O)N(C)CC(=O)Nc2ccc(C)cc2)cc1", "B-score": "inactive"}
{"smiles": "CCCOc1ccc(Cn2c(O)cc(=O)[nH]c2=O)cc1", "B-score": "inactive"}
{"smiles": "CCOCCCNC(=S)N1CCC(NC(=O)C2CCCCC2)CC1", "B-score": "inactive"}
